Assay outcomes from PubChem BioAssay.
Compounds with a hit are over-represented: about 4.7% of the library has one in this group of screens.
D1 potentiator – enhances dopamine response at the human D1 receptor. HEK293 TREx D1 cells, calcium flux, dopamine EC20 potentiation. potentiation, % at 10 µM. P21728. hit rate 0.036% among 360,000; in the data active means potentiation above about 30%
TRHR PAM – TRH receptor (human) allosteric enhancement; P34981; TRHR cells, fluo-8 calcium fluorescence, EC20 TRH enhancement; enhancement, % at 2 µM; hit rate 0.66% among 360,000; AID 493056; in the data active means enhancement above about 30%
Target sequence (P34981 whole entry, looked up): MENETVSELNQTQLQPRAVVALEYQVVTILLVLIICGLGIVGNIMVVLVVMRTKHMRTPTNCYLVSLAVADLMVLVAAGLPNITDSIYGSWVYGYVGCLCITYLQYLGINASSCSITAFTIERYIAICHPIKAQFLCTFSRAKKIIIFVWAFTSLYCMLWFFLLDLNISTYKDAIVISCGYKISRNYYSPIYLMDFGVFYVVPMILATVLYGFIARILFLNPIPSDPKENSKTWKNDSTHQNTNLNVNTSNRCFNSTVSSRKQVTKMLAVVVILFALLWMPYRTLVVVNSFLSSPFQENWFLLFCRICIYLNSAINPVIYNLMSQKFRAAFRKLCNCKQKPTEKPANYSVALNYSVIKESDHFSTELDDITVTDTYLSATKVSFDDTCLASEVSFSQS
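Enhancer read-out: after compound pinning and an initial kinetic agonist-mode read, an EC20 of TRH (10 nM final) was injected and fluo-8 calcium signal (Ex 480/Em 530) followed at 1 s/cycle for 100 cycles in TRHR-expressing cells.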
D1 antag – antagonists of human D1 dopamine receptor; P21728; HEK293 TREx D1 cells, calcium flux, dopamine EC80; stronger effect = lower value; activity change, negative = inhibition, % at 10 µM; hit rate 3.2% among 360,000; AID 504652; in the data active means activity change below about -30%
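Inducible Hek293 Trex D1 cells (tetracycline, overnight, 30 C). Calcium dye 30–90 min RT. Antagonist mode: EC80 dopamine added after 180 s compound read.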
D1 ag – human D1 receptor agonism; P21728; HEK293 T-REx D1 cells, calcium flux, agonist mode; activation, % at 2 µM; hit rate 1% among 360,000; AID 504660
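Tetracycline-induced HEK293 TREx D1 cells, force-coupled to calcium signalling, were dye-loaded with a no-wash calcium kit. Compound was pin-added after a 10 s baseline. Fluorescence was read kinetically at 1 cycle/s for 180 s, with calcium rises flagged as agonism.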
TRHR ag – agonists of human TRH receptor; TRHR cells, calcium flux fluo-8, FDSS agonist mode; hit rate 0.18% among 360,000; P34981; activation, % at 2 µM
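In this calcium-flux screen, cells bearing human TRHR are dye-loaded with fluo-8, baselined for 10 cycles, then exposed to library compounds; positive kinetic calcium responses during the agonist phase mark hits, with TRH as control.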
Of the large screens only hits and unclear results are named; the others gave an inactive call. Unless noted, no stated cut-off is given here; in the data, active means activation above about 30%; inactive means the rest.

Cc1ccc(Cn2c(=O)n(CCc3ccccc3)c(=O)c3sc4ccccc4c32)cc1	none
Cc1ccc(NC(=O)Cn2cc(C(=O)C3CCCCC3)c3ccccc32)cc1	none
Cc1ccc(Nc2nc(-c3ccccc3)nc3ccccc23)cc1	D1 antag -30
CC1CCN(c2nc(-c3ccccc3O)nc3ccccc23)CC1	none
CSc1cc(C)nc(N(C)C(C)=O)n1	none
Cc1ccc(S(=O)(=O)N2CCOCC2)cc1NC(=O)COC(=O)c1cccnc1Cl	D1 antag -64
O=C(CNCCO)N1N=C(c2cccs2)CC1c1cccs1 (stereo unspecified)	none
COc1ccc(NC(=O)Cn2cnc3ccc(S(=O)(=O)N4CCC(C)CC4)cc3c2=O)cc1Cl	none
O=S(=O)(c1ccccc1)N1CCCN(S(=O)(=O)c2ccccc2)CC1	D1 antag -45.4
O=C(CCn1c(=O)sc2ccccc21)NCc1ccco1	D1 ag 79
COc1ccc(CN2CCc3cc(OC)c(OC)cc3C2)cc1O	D1 antag -47.8
O=C(CCS(=O)(=O)c1nc(-c2ccc3c(c2)OCO3)cc(C(F)(F)F)n1)Nc1ccc(F)c(Cl)c1	none
CCOCCCNC(=O)Cn1nc(C)n2c(cc3cc(C)ccc32)c1=O	none
COc1ccc(C(CCN2CCCC2)c2c(O)cc(OC)cc2OC)cc1 (stereo unspecified)	none
O=C(CSc1ccc(S(=O)(=O)N2CCOCC2)cn1)Nc1ccc(F)c(F)c1	D1 antag -57
Cc1ccc(-n2c(C)cc(/C=C3\SC(=O)NC3=O)c2C)cc1	D1 antag -36
N#Cc1nc(NCC(F)F)c2ncn(-c3cc(F)cc(F)c3)c2n1	none
CCC(=O)c1c[nH]c(C(=O)N2CCOCC2)c1	D1 antag -37
CC1(c2ccc(OC(F)F)cc2)NC(=O)N(/N=C/c2c(O)ccc3ccccc23)C1=O (stereo unspecified)	D1 ag 32
CC1C(=O)N2CCCc3cc(S(=O)(=O)Nc4ccccc4F)cc1c32 (stereo unspecified)	none
O=C(Cc1ccc(Cl)cc1)Nc1ccc(S(=O)(=O)N2CCOCC2)cc1	D1 ag 34
COc1cc2cc(Oc3ccc4ccc(=O)oc4c3)c(=O)oc2cc1OC(=O)/C=C/c1ccccc1	D1 antag -62
O=C1Nc2ccc(Br)cc2C12NNc1ccccc1O2 (stereo unspecified)	D1 ag 33
COc1cc(/C=C2/NC(=O)NC2=O)ccc1OCC(=O)Nc1ccc(F)cc1	D1 antag -71
O=C(N/N=C\c1ccc(-c2ccccc2[N+](=O)[O-])o1)C1COc2ccccc2O1 (stereo unspecified)	D1 antag -35.7
COC(=O)c1cccnc1-n1c(=O)c2cccnc2n(CC(=O)Nc2cccc(C)c2)c1=O	none
COc1ccc(C)c2sc(N(Cc3cccnc3)C(C)=O)nc12	none (no result: D1 antag)
COc1ccc(OC)c(NC(=O)COC(=O)c2ccc(-n3cnnn3)cc2)c1	none
O=C(NC1CC2CCCC(C1)N2Cc1ccccc1)C1CCCCC1 (stereo unspecified)	none
COc1ccc(-c2nc3sc(CCNC(=O)c4cccc(C(F)(F)F)c4)c(C)n3n2)cc1	none (no result: D1 antag)
Cn1c(NCCO)nc2c1c(=O)n(Cc1cccc(F)c1)c(=O)n2C	none
COCCCNC(=O)C1CCCN(c2nn3cc(-c4ccc(C)cc4)nc3s2)C1 (stereo unspecified)	none
COc1ccc(CNC(=O)CSc2nnc3nc(C)cc(C)n23)cc1OC	none
CCN1CCc2c(sc(NC(=O)c3ccc(S(=O)(=O)N(C)C4CCCCC4)cc3)c2C(N)=O)C1	none
COc1cccc(N2CCN(C(=O)CN3CCSc4ccc(S(=O)(=O)N(C)C)cc43)CC2)c1	none
CCc1ccc(NC(=O)CSc2nc3ccccc3nc2Cc2ccccc2OC)cc1	none
O=C(c1ccccc1)c1ccc(OCC(O)CNCc2cccc(Cl)c2)cc1 (stereo unspecified)	D1 ag 43
CC1N(C)c2cccc3cccc(c23)N1C	D1 antag -41
COc1ccc(CCNC(=O)CCc2c(C)nc3c(c(C)nn3-c3ccc(C)cc3)c2C)c(OC)c1	none
CCOC(=O)c1c(C)[nH]c(C)c1S(=O)(=O)NCC(=O)NCc1ccc(C)cc1	none
COc1cccc(CNC(=O)c2ccncc2)c1	TRHR PAM 32
COc1ccc(N2CCN(C(=O)c3cc4c(-c5ccccc5F)nn(C)c4s3)CC2)cc1	none
O=[N+]([O-])c1ccc(N/N=C\c2cccn2-c2ccccc2)nc1	D1 ag 37
CC(=O)N1c2ccc(S(=O)(=O)N3CCN(c4cc(Cl)ccc4C)CC3)cc2CC1C (stereo unspecified)	none
COC(=O)N1CCCc2cc(S(=O)(=O)N3CCN(c4ccccc4)CC3)ccc21	none
O=C(NC(=S)Nc1ccccn1)c1ccc(-c2ccccc2)cc1	D1 antag -32
CCOc1ccc(C(=O)c2cn(CC(=O)Nc3ccc(F)cc3)c3cc4c(cc3c2=O)OCO4)cc1	none
CCc1ccc(-c2[nH]nc3nc(-c4ccc(OC)cc4)cc(C(=O)NCCCOC)c23)cc1	none
CCOC(=O)C(Cc1ccc(O)cc1)NC(=O)CCc1c[nH]c2ccccc12 (stereo unspecified)	D1 ag 37.4
O=C1NCCN(Cc2ccc(F)cc2)C1=O	D1 antag -41
Cc1cccc(-n2c(C)cc(/C=C3\NC(=O)NC3=O)c2C)c1	D1 antag -40
Cc1cccc(CNC(=O)C2CCC(=O)N(C3CCCC3)C2)c1 (stereo unspecified)	D1 antag -45.0
CCCCNC(=O)c1onc(CSc2ccc(F)c(F)c2)c1C(=O)O	none
Cc1ccc(Cl)cc1-n1ncc2c(NCCCc3ccccc3)ncnc21	D1 antag -36
Cc1ccc(N(Cc2cccs2)C(=O)C(C)Oc2ccc(Cl)c(C)c2)cc1 (stereo unspecified)	none
CCCCCCCNC(=O)C1(CC2CC(c3ccccc3)=NO2)CCN(C(=O)c2ccccc2)CC1 (stereo unspecified)	none
Cc1ccccc1NC(=O)c1nc(S(C)(=O)=O)ncc1N(Cc1ccco1)Cc1sccc1C	none
CCCN(CCC)CCNC(=O)c1sc2nc3n(c(=O)c2c1C)CCCCC3	none
O=C(Nc1ccnn1C1CCN(Cc2ccc(Cl)cc2)CC1)C1CCCC1	none
CCOC(=O)Cc1csc(NC(=O)c2ccc(Br)s2)n1	D1 antag -36
O=[N+]([O-])c1ccc(/C=C/C2=NN(c3ccccc3)C(c3ccco3)C2)cc1 (stereo unspecified)	D1 antag -68, D1 ag 213
COC(=O)c1ccc(NC(=O)CSCc2ccccc2C)cc1	TRHR PAM 39.5
